In all, about 2,700 sequences were measured (“arbitrary fluorescence units”: median about 4,100, highest 2% from about 54,000 on). Many of the other results were omitted from the sample, so the highest values are more common in it than they were.

This assay has as its target T1, ETS1 (UniProt P14921).
T1 sequence: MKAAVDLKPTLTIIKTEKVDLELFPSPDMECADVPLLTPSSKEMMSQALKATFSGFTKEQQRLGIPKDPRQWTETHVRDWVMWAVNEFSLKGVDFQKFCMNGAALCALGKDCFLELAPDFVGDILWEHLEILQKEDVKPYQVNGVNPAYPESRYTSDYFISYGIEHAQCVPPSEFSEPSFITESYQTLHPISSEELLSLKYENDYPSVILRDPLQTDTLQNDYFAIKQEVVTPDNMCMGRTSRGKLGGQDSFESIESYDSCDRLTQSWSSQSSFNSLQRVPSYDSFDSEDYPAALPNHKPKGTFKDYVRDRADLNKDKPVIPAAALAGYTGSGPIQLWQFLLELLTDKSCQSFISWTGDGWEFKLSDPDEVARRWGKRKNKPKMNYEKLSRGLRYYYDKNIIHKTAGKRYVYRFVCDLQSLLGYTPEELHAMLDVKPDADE
Kind of assay: ETS1 binding intensity (PBM fluorescence) (arbitrary fluorescence units); higher = stronger binding. The settings on record: ETS1 concentration 10 nM. The procedure: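 gcPBM on wild-type 36-bp genomic probes with two neighbouring ETS1 sites (4-24 bp apart). Recombinant human ETS1 (10 nM) was detected with anti-ETS1 antibody fluorescence. Values are medians over 3 replicate spots. The probes sit in constant array flanks that are not printed.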
Sequence TCCTCCTCACTTCCGCCGGAGCGGAAACGGTGAGGA showed an ETS1 binding intensity of 31200.

In turn, AACGTCCAGGAGGAAGTCAATTTCCTGGCCCTCAAT registered an ETS1 binding intensity of 5100.

For TGAGCTATTTGACTTCCGGTTTCCTGCCCCATTTAA, the ETS1 binding intensity amounted to 63200.

Regarding GTCACTTCCGGCCCCGAGTTCGAGCCGCTTCCGGGT, the ETS1 binding intensity turned out to be 115000.

Turning to TGCCACATCCTGTCTTTTTACCTCCTTTCCTGCTTA, the ETS1 binding intensity came out at 51200.

Turning to CGGCGGAAGGAGCGGGCGGCGTGAGCGCTTCCGCCG, the ETS1 binding intensity amounted to 811.

TTCATTTCCGGCGGCGGAGGCGGCAGTTTCCTAAGC registered an ETS1 binding intensity of 73000.

The sequence ATCTGCAGGATGTAAGAAGAATAGAAGGAAGCTGGG registered an ETS1 binding intensity of 1930.

GGCTTCAGGATGCATTGACAATTAAAGGAAGTCAGA returned an ETS1 binding intensity of 275.

AGCACTTCCTGTTTGATCTCTATGATCCATCCTGTT: the ETS1 binding intensity worked out at 106000.

On to TGAAGACGGAAACCTGAGAACACCATTTCCTGTGCT, for which the ETS1 binding intensity was 4470.

CAGGCCGGAAGTACGTGAGAGGAGACTTCCGGCCAC yielded an ETS1 binding intensity of 31200.

With CTTCCACATCTTCCTGCAGAGCATCCTGTCTGTGCA, the ETS1 binding intensity stood at 4230.

In turn, GTTATGATAACGGAACTACAGTTCCTCCAGGATGGA displayed an ETS1 binding intensity of 195.

Consider GCGGCTTGGGCCTTCCGGCTTTCCGTCCGCCGCGGC, for which the ETS1 binding intensity came out at 7060.

TATAAAACCATTTCCTTCTCTGGGAAATGAGATGTC returned an ETS1 binding intensity of 3370.

GGCGGCGACGGAAGTGAAGTCACTTCCGGGCTGGGG: the ETS1 binding intensity amounted to 21300.

In the case of CTTAGTTTCCTCTGGCGATGCTAAAGAGGAAGTTAC, the ETS1 binding intensity stood at 2440.

For the sequence ACAGCATCCGGAGCGCCGACGCGGGACCGGAAGTGA, the ETS1 binding intensity came to 26000.

AGACTTCCGTTCTGGCTCTCACTCTAGTTTCCTGGT returned an ETS1 binding intensity of 67500.

In the case of CTGTCACACAGGAAGACCACACAGGAAGACCAGGTG, the ETS1 binding intensity came to 1320.

In the case of CCGGGAGCTCCGGATGCAGACAGGAAGTGGGCAGGG, the ETS1 binding intensity is 9950.

In turn, AGAATGAGCTGCAGGAAGGCGGAAGCACTAGCGTGC displayed an ETS1 binding intensity of 421.

The sequence AGGCAGGAAGTACCGCCTGATGCTCAGCTTCCGCTG returned an ETS1 binding intensity of 9880.

GCTGCAACTTCCGGTGCGCTAGCCGGAAACGCGGGT: the ETS1 binding intensity was 78200.

CGAGGCGGTCGCGGAAGTAGAGGAAGCCTTCGCGGT: the ETS1 binding intensity came out at 686.

CCATTCATTTCCTGCCTCCCCGAGTTCCGGCTGCGG showed an ETS1 binding intensity of 35800.

CGTCCCACATCCGCCGACACGCCCCTTCCGGCCTAA gave an ETS1 binding intensity of 20000.

With GCCCGAGCCGCTTCCGGGTACTTCCGGCGGCCGCGG, the ETS1 binding intensity was determined as 39600.

Sequence TTCCACTTCCGGTCTTACCCGGCTACTTCCGCTGCT had an ETS1 binding intensity of 147000.

Turning to GCCGGCGAGCGGAAGAGGCTGCAGGAAGGCCGGCCC, the ETS1 binding intensity is 3170.

For GCGCCACTTCCGGCAGCGAAGTCACTTCCGCGGAGG, the ETS1 binding intensity was determined as 57600.

On to TTCCTCTCCTTTCCGCGAGACCTTCCGCGGTTATCC, for which the ETS1 binding intensity came out at 178.

GACACAACTTCCGGCTTCTGGCGGCGGAAGAGGACA yielded an ETS1 binding intensity of 90100.

As to TCCTGCCTCAGGATGCCGGGGGAGGAAGAGGAGCGG, the ETS1 binding intensity was 258.

Consider GAGACGGGACTTCCGGCTCCCGGGGAAGTCCCGCCC, for which the ETS1 binding intensity came out at 53500.

With TCAACATCCTGCTTCTCAGGGCACCACAGGAAATGT, the ETS1 binding intensity stood at 36600.

GCGCTTCGGGCCCTTCCGGCTTCCCGGGCCTCCCGG showed an ETS1 binding intensity of 8330.

Sequence GCCTCACTTCCTGTGTTCAAGTGACAGGATGTGACA came in with an ETS1 binding intensity of 70700.

In turn, GCTCCGCCCCCGGAAGCCTCACTTCCGGGCGCGAGC showed an ETS1 binding intensity of 25300.

TCCACTTCCGGGTCCGGGACACCGCCCGGATCTTGC: the ETS1 binding intensity was 64200.

GCAACTTCCGCCCTGAGAAGGGTGGGGCTTCCGTCT: the ETS1 binding intensity is 63000.

On to GCAGAAGGGAGGAAGAAGCAGGCGGAAGCAGCCGGT, for which the ETS1 binding intensity was found to be 522.

For GCGCCGCCTCAGTTCCGCGGCTTCCGGCCACAGAGT, the ETS1 binding intensity is 8030.

Sequence GTTTTCAGTTGCCTTCCGGTTTCCTGCTGTGATAAC had an ETS1 binding intensity of 15800.

Consider AACCAACAACTTACTTCCTTCCGGGTTTGGTGCAGA, for which the ETS1 binding intensity turned out to be 5690.

On to ACGACGCAGCCACTTCCGATTCCGGTCGGAGCACCG, for which the ETS1 binding intensity came to 8910.

The sequence ATGTAAAGAGGAAGTGACTCATTCTTCCTGGTGGTG had an ETS1 binding intensity of 3720.

The sequence CATCCTTGGCATTTCCTCTGAGGAAGCTCGCACCCC registered an ETS1 binding intensity of 3550.

The sequence ATGCAGAAAGTGGGAAGTGAGGAAATGAGGGCAGCG returned an ETS1 binding intensity of 232.

For the sequence CTTCGCCTTCCGCTGTGAATAATAGCTTCCTGAGGC, the ETS1 binding intensity came out at 10100.

CGGCCCTTCCATTTCCTGCCTTCCTGCCTGCATTTG displayed an ETS1 binding intensity of 24200.

On to GAGGTGGGGAGGAAGAGCTGCCGGAAGTAGGCGGTG, for which the ETS1 binding intensity is 5440.

CAAGCGATTCTTCCGCCTCAACTTCCTGAGTAGCTG yielded an ETS1 binding intensity of 5800.

For the sequence CCCAGCTAAAGGAAGTCTGGCACTTCCTCTCCTCAA, the ETS1 binding intensity came out at 2990.

CCCACTTCCGGCAACAAGATAGAGCACTTCCGTCAA registered an ETS1 binding intensity of 77600.

The sequence TCAATTTCTCATTTCCCTGGAGGAAGCCCATAAAGT came in with an ETS1 binding intensity of 217.

In turn, TGCCAAGTTACACTTCCTGTTTCCTCTCTGTGTGCC returned an ETS1 binding intensity of 31700.

Take GCCCACATCCGGCCCCTCCTTGCCCCGGAACCTCCT: the ETS1 binding intensity turned out to be 70100.

TGCCCGGCTTCCGGGTGGCTGCGCGGAAGCGCGGTG displayed an ETS1 binding intensity of 20900.

TTCCTCAGGGAAGTTCGGGTGAGAGGAAGTGCCTGC yielded an ETS1 binding intensity of 228.

GGGCGGGACTTCCGGCAAGGCGCGGAAGCGGCGGTA: the ETS1 binding intensity was 46400.

Turning to TGTGATGTTTCCTCTTGCTGTGGTTTCCTGTCATGG, the ETS1 binding intensity is 4090.

GGTCCGGAAACGGGACAGAAGGCCCACCTTCCTCCC had an ETS1 binding intensity of 8480.

TCTCGACTTCCGGTTCACCCAGCATTTCCTCTTCCC yielded an ETS1 binding intensity of 103000.

As to GCAGGAGACGGAAGATGCATGGGTTTCCTGGCGCGC, the ETS1 binding intensity was found to be 424.

CCACTTCCGGCATGCGCAGGGACGCACCTTCCGGCT displayed an ETS1 binding intensity of 109000.

In turn, CGCCGCCGGAAGTGCCTGGCCTCACTTCCGGTCAGA gave an ETS1 binding intensity of 37200.

Regarding TTCTTCACAAGCGGATGTCACTTCCTGCCTGTGACA, the ETS1 binding intensity was 17200.

With TGCTAAACTTCCCTGGGCCCCATCAGGAAATGTGAA, the ETS1 binding intensity turned out to be 185.

Consider ACCCCCTGGCGGATGCTGTGTGTTTCCTGTGCTTAG, for which the ETS1 binding intensity was 3420.

Regarding CAACCGAAAACATCCCGTGCCGGAAGCGCGTCATCG, the ETS1 binding intensity amounted to 4780.

As for GGGCCTAGGAAATGCCGCACTACAACTTCCGTCGGG, the ETS1 binding intensity stood at 992.

On to TCGGACCGGAAGGAGTTGTTGGCGCTTCCGGTGGCC, for which the ETS1 binding intensity was 15900.

In the case of CCCAGCGAGAGGTTTCCTCTTCCGGCACCTGACCCC, the ETS1 binding intensity worked out at 4930.

ACAACTTCCTGTTACACAAGACAGGTATTTCCTCAT registered an ETS1 binding intensity of 59800.

CGTCCACTGGAGGCTTCCTTCCGGCGCCCGCGTGCC registered an ETS1 binding intensity of 3590.

Regarding GGGTCTTCCGGCCCTCTCGAAAATCATTTCCGGCAT, the ETS1 binding intensity was found to be 22500.

Consider CTATGGTAGGAAACCCAGAAAACAGGAAGTGGCCTC, for which the ETS1 binding intensity was found to be 3030.

With CTGACCTGCTTCCTCATGGTTGTTTCCTGCCTATTG, the ETS1 binding intensity came to 3740.

The values are drawn from the supplement of paper PMC10681739.
